About 770 (37%) of roughly 2,100 compounds were called active.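 How the source made its calls: active means by-eye trace score of 1 for enhancers or -1 for inhibitors, so actives lie on both sides (some results past the limit were not filed as active); inactive means score 0, or 3 fluorescent, or 4 baseline rise.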 Some of the results follow.

G protein-activated inward rectifier potassium channel 2 (Homo sapiens) + G protein-activated inward rectifier potassium channel 1 (Homo sapiens), sequence (P48051 whole entry, looked up): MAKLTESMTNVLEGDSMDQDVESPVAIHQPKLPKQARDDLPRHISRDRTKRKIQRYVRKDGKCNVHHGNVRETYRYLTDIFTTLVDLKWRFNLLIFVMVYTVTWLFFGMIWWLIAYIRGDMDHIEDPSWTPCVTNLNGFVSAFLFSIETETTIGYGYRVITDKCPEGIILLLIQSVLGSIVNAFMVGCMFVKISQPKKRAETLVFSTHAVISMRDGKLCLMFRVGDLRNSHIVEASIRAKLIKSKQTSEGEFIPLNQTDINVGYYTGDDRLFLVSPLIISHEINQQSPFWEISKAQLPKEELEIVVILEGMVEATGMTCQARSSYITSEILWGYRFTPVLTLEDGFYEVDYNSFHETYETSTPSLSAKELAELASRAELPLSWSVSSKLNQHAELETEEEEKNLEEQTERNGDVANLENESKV
G protein-activated inward rectifier potassium channel 2 (Homo sapiens) + G protein-activated inward rectifier potassium channel 1 (Homo sapiens), sequence (P48549 whole entry, looked up): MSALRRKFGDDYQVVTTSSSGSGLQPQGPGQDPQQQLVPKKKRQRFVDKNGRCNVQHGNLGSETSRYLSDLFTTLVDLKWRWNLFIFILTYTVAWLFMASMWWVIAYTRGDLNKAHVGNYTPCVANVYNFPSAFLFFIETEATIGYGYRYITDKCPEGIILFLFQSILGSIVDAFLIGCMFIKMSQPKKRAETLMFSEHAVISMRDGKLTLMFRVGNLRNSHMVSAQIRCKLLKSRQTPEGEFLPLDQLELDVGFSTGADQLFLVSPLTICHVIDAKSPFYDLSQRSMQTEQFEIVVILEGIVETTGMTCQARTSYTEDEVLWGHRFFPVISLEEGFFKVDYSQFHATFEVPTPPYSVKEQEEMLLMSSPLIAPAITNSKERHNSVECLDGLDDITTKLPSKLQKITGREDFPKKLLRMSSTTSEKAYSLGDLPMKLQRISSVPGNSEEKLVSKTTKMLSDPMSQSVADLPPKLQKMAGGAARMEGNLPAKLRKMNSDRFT

This assay addresses G protein-activated inward rectifier potassium channel 2 (Homo sapiens) + G protein-activated inward rectifier potassium channel 1 (Homo sapiens) (UniProt P48051+P48549). Description: GIRK1/2 thallium flux modulators, retest, confirmation, cell-based, HEK293 rmGlu8/hGIRK1/2, FluoZin-2 (AID 623911). The conditions noted are these: HEK293 rmGlu8/hGIRK1/2, thallium flux FluoZin-2; actives lie on both sides; glutamate co-added at its EC20 level.
Turning to `CC1CCN(c2ccc(/C=N/n3nnnc3N)cc2[N+](=O)[O-])CC1`, the manual score was 0 (inactive). `COc1ccc(/C(C)=N/NC(=S)NCc2ccco2)cc1`: the manual score was 0 (inactive).

As for `O=C(/C=C/c1ccccc1)NC(NC(=S)Nc1cc(Cl)ccc1Cl)C(Cl)(Cl)Cl` (stereo unspecified), the manual score is 1 (active).

Turning to `Cc1sc2c(c1C)CN(C1CC(C)(C)NC(C)(C)C1)CN2C(=O)c1ccco1`, the manual score was -1 (active). For the compound `Cc1ccc(/C=N/n2c(COc3ccccc3)n[nH]c2=S)s1`, the manual score was 0 (inactive).

`Cc1ccc(NC2CC(=O)N(CCc3ccccc3)C2=O)cc1` (stereo unspecified): the manual score was 0 (inactive). The figure for `Cc1cc2c(cc1C)NC(c1c(C)n(C)n(-c3ccccc3)c1=O)C1=C(CC(C)(C)CC1=O)N2` (stereo unspecified) is 3 (inactive).

Take `Nc1sccc1C(=O)c1ccccc1`: the manual score was 0 (inactive).

As to `Cc1cc(NC(=O)c2ccccc2Oc2ccccc2)no1`, the manual score was 0 (inactive).

As to `COC(=O)c1onc(C(=O)c2ccccc2)c1C(=O)OC`, the manual score was -1 (active). `O=C(Nc1nnc(-c2ccco2)o1)c1ccc2ccccc2c1`: the manual score was 1 (active).

For the compound `O=C(Nc1nc2ccccc2s1)c1cc(-c2ccccc2)nn1-c1ccccc1`, the manual score was 0 (inactive). Turning to `C/C(=N/NC(=S)Nc1ccccc1)c1ccc2c(c1)OCO2`, the manual score is 0 (inactive). Next, `Cc1ccc(N2C=Nc3ccc(C)c4nc(C)cc2c34)cc1`: -1 (active). Take `O=C(COC(=O)CCC1CCCC1)Nc1nc2c(F)c(F)c(F)cc2s1`: the manual score is 0.5 (inactive). The figure for `Cc1c(C2Nc3ccccc3NC3=C2C(=O)CC(C)(C)C3)cnn1C` (stereo unspecified) is 0 (inactive).

Consider `CCN(CC)S(=O)(=O)c1cccc(-c2n[nH]c(=S)n2/N=C/c2ccc(C(=O)OC)cc2)c1`, for which the manual score was 0 (inactive). The figure for `COc1ccc(NC(=O)CSc2nc3ccccc3c(=O)n2CCCN2CCCCC2)c(OC)c1` is -1 (active); for `CC(C)NC(=S)NC(=O)c1ccc(Cl)cc1Cl` it is 1 (active); for `Nc1nc2n(n1)C(c1cccs1)CC(c1ccc(F)cc1)N2` (stereo unspecified) it is 0 (inactive). Next, `CC(/C=N/n1c(-c2ccc(Cl)cc2)n[nH]c1=S)=C\c1ccco1`: 0 (inactive); `CCOC(=O)CSc1cc(CSc2ccccc2)nc(-c2ccccc2)n1`: 0 (inactive); `Cc1cs/c(=N\N=C\c2cccc([N+](=O)[O-])c2)n1Cc1ccco1`: 0 (inactive). For the compound `COc1ccc(C(=O)N2C(=S)NC(=O)/C2=C\c2ccc(C)cc2)cc1`, the manual score was 0 (inactive).

Consider `O=C(CC(=O)c1ccccc1O)c1ccc(F)cc1`, for which the manual score is 1 (active). Regarding `COc1ccccc1C(=O)NC(=S)NNC(=O)c1sc2ccccc2c1Cl`, the manual score is 0 (inactive). Take `O=C(N/N=C1\CCCc2ccccc21)c1ccc([N+](=O)[O-])cc1`: the manual score was 0 (inactive). As to `CC(C)(C)c1ccc(C(=O)NC(=S)Nn2cnnc2)cc1`, the manual score is 0 (inactive). For `CCOC(=O)c1c(NS(=O)(=O)c2cccc(OC)c2)sc2c1CCC2`, the manual score is 1 (active). The figure for `O=C(NC(=S)Nc1cc(C(F)(F)F)ccc1Cl)c1ccccc1` is 0 (inactive). Take `CCCN(CCC)CCNC(=O)C(NS(=O)(=O)c1ccc2c(c1)CCC(=O)N2)c1ccccc1` (stereo unspecified): the manual score is 0 (inactive). Regarding `O=C1NC(=S)/C(=C\c2ccc(-c3ccccc3Cl)o2)S1`, the manual score is 3 (inactive). As to `c1ccc2c(c1)oc1c(N3CCN(Cc4ccc5c(c4)OCO5)CC3)ncnc12`, the manual score is -1 (active). On to `CC1=NN(c2ccccc2)C(=O)/C1=C\c1c(C)[nH]n(-c2ccccc2)c1=O`, for which the manual score is 0 (inactive). For the compound `CCN(CC)c1ccc2cc(-c3nnc(-c4ccccc4)o3)c(=O)oc2c1`, the manual score was 3 (inactive). Turning to `CCc1cccc(CC)c1-n1c(SCC(=O)N2CCc3ccccc3C2)nnc1-c1cccnc1`, the manual score was -1 (active).

As for `Cc1cccc(C)c1NC(=S)NC(=O)c1ccccc1F`, the manual score was 1 (active).

On to `Cc1ccc2nc(NCc3ccccc3)[nH]c2c1`, for which the manual score was -1 (active). With `O=C(NCCCN1CCN(c2cccc(Cl)c2)CC1)c1cccc(N2CCCC2=O)c1`, the manual score was 0 (inactive). For `N#CC(C#N)=C1C=C2C=C(N3CCCCC3)CCC2CC1` (stereo unspecified), the manual score was 3 (inactive). `O=S(=O)(Nc1ccc(S(=O)(=O)Nc2cccc3ccccc23)cc1)c1ccccc1`: the manual score was 0 (inactive). Take `Cn1c(C(=O)OC(C(=O)NC2CCCCC2)c2ccncc2)cc2sccc21` (stereo unspecified): the manual score was 0 (inactive).

Take `CCOC(=O)c1c(C)oc2ccc(O)c(CN3CCCCC3)c12`: the manual score was -1 (active). Next, `N#CC1=C(N)Oc2n[nH]c(-c3cccs3)c2C1c1ccoc1` (stereo unspecified): 0 (inactive); `Cc1ccc(-c2cn(-c3ccccc3)c(SCC(=O)NC3CCS(=O)(=O)C3)n2)cc1C` (stereo unspecified): 0 (inactive). As for `O=c1cc(Cn2ccnc2)c2cc3c(cc2o1)CCC3`, the manual score was 0 (inactive). As to `CCCC1=C(C(=O)OCC)C(c2ccc(F)cc2)n2ncnc2N1` (stereo unspecified), the manual score is 0 (inactive). Take `Oc1[nH]c2ccccc2c1N=NC(=S)NCCc1ccccc1`: the manual score is 0 (inactive). Turning to `CC1CCCCC1NC(=S)Nc1ccc(SC(F)F)cc1` (stereo unspecified), the manual score is 1 (active). For the compound `CC(C)n1c(CCC(=O)O)ccc1-c1ccccc1`, the manual score was 0 (inactive). For `Cc1ccccc1C(=O)NC(=S)Nc1sc2c(c1C#N)CCCC2`, the manual score was 0 (inactive).

As for `O=C(NC(=S)N1CCCc2ccccc21)c1ccc(Br)cc1`, the manual score is 1 (active). Turning to `CCCCCCc1cc2cc(-c3nnc(-c4cc(OC)c(OC)c(OC)c4)o3)c(=O)oc2cc1O`, the manual score is 3 (inactive). Turning to `CCc1ccc(/C=C/C(=O)c2cc(Br)ccc(=O)c2O)cc1`, the manual score was 1 (active). Turning to `CC1CC(C)CN(Cc2nc(N)nc(Nc3ccc4ccccc4c3)n2)C1` (stereo unspecified), the manual score was 0 (inactive).

With `Oc1[nH]c2ccccc2c1N=Nc1nc2ccccc2s1`, the manual score is 1 (active). Next, `COc1ccccc1N1CCN(C(=O)CCn2c(=O)[nH]c3ccsc3c2=O)CC1`: 0 (inactive); `CCOC(=O)CSc1nc2c(sc3ccccc32)c(=O)n1CCCN1CCOCC1`: -1 (active). In the case of `Cc1ccccc1NC(=S)NC(=O)CCc1ccccc1`, the manual score is 0 (inactive). As to `CCC1(C)Cc2c(sc3c2c(=O)n(C)c2nnc(SCc4ccc5c(c4)OCO5)n32)CO1` (stereo unspecified), the manual score was 0 (inactive). `CCOc1ccc(C(C)=O)cc1N1C(=O)C2C(C1=O)C1C=CC2C12CC2` (stereo unspecified): the manual score was 0 (inactive). On to `CCCCOC(=O)Nc1ccc(C(=O)OCCC)cc1`, for which the manual score was 0 (inactive). `CCc1ccc2c(c1)C1(NN=C(c3ccc(C)cc3)S1)C(=O)N2` (stereo unspecified): the manual score was 0 (inactive). Regarding `C=C(C)C1CC=C(C)/C(=N/NC(=O)COc2ccc(C)cc2)C1` (stereo unspecified), the manual score is 0 (inactive). On to `CCCOc1cccc(-c2cc(-c3n[nH]c(=S)n3CC)c3ccccc3n2)c1`, for which the manual score is 0 (inactive). The figure for `CCC(CC)c1nnc(NC(=O)c2ccc3ccccc3n2)s1` is 0 (inactive).
